These results are taken from paper PMC7862700, “An all-to-all approach to the identification of sequence-specific readers for epigenetic DNA modifications on cytosine”.

What all share (test): DAPPL (digital affinity profiling via proximity ligation, sequencing); 10 mM Tris-HCl pH 7.5, 50 mM NaCl, 1 mM DTT, 4% glycerol, room temperature, 30 min; GST-TFs on glutathione beads, 16-mer random dsDNA library, 0.1% formaldehyde crosslink after washing; high values mean tight binding
Conditions in all cases: protein: recombinant; tags: N-terminal GST; dsDNA, one strand shown

One assay has as its target ELF1 (Homo sapiens, UniProt P32519 1-619). Summed up:
(§1)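 Each value of binding signal is a hexamer's read frequency for a factor divided by the same hexamer's frequency in the tag-only sample. Barcoded, bead-captured GST fusions of human transcription factors made in yeast were pooled with that sample and incubated with 200 nmole of a random double-stranded 16-mer DNA library in Tris/NaCl/DTT/glycerol buffer at room temperature for 30 min. Washing, 0.1% formaldehyde crosslinking, proximity ligation, PCR and Illumina NextSeq500 sequencing followed.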

A further assay concerns the target T1, EHF (Homo sapiens, UniProt Q9NZC4 1-300).
T1 sequence: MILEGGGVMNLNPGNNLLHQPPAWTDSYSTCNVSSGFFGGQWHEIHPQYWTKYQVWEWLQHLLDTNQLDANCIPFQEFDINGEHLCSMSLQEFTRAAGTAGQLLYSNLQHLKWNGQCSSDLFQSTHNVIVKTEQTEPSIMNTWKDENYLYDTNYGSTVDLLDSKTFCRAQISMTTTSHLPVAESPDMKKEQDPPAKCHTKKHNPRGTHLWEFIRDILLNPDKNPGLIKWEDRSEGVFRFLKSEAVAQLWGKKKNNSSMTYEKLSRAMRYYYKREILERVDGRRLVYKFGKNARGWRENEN
Summed up:
as §1

In the next assay the target is T2, SPIC (Homo sapiens, UniProt Q8N5J4 1-248).
T2 sequence: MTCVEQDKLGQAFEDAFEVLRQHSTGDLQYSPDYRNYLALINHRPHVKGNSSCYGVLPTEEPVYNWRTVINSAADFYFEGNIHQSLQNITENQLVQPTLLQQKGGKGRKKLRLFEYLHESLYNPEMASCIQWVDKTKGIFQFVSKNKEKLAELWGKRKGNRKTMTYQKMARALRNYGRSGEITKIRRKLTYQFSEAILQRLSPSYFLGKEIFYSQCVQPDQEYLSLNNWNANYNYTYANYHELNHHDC
The method in brief: as §1

The next assay addresses ELF4 (Homo sapiens, UniProt Q99607 1-663). The method in brief: as §1
The next assay addresses T3, ELK4 (Homo sapiens, UniProt P28324-2 1-405).
T3 sequence: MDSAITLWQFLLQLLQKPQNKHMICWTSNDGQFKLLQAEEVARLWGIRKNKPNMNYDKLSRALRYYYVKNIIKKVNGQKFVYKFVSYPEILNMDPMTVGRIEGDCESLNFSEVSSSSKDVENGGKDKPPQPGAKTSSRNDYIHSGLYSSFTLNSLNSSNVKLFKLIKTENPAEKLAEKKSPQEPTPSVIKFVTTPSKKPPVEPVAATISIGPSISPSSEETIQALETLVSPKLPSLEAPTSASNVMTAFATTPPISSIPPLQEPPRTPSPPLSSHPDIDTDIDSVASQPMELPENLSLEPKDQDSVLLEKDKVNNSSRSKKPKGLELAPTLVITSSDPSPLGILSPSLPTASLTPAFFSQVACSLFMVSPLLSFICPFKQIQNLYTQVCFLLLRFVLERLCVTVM
The method in brief: as §1

For another assay, the target named is T4, ELF3 (Homo sapiens, UniProt P78545 1-371).
T4 sequence: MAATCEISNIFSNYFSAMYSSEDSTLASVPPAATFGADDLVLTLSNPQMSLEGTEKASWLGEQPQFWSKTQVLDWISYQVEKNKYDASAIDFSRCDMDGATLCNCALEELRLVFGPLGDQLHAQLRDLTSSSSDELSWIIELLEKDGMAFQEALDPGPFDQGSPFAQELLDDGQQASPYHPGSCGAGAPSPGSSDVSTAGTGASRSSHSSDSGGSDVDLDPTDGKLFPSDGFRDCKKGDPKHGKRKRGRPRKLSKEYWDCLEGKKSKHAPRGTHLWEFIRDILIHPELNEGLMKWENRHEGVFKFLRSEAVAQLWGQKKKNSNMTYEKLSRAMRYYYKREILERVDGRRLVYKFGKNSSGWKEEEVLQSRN
The method in brief: as §1

The target in a further assay is T5, ERF (Homo sapiens, UniProt P50548 1-548).
T5 sequence: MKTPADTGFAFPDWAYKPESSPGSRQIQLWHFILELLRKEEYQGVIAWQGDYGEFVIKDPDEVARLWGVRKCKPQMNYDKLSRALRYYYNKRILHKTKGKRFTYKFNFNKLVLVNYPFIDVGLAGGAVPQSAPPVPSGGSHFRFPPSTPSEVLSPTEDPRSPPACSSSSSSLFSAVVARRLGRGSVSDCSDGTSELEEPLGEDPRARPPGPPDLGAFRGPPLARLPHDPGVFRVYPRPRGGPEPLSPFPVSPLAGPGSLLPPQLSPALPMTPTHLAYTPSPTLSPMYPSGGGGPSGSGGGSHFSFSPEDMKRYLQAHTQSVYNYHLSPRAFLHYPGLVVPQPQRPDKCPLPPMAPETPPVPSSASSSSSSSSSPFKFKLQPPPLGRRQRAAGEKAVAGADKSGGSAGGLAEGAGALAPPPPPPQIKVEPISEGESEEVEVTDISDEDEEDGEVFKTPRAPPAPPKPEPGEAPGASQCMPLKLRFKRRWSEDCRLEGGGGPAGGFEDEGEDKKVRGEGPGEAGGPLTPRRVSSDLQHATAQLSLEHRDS
Summed up:
as §1

In another assay the target is T6, ETS2 (Homo sapiens, UniProt P15036 1-469).
T6 sequence: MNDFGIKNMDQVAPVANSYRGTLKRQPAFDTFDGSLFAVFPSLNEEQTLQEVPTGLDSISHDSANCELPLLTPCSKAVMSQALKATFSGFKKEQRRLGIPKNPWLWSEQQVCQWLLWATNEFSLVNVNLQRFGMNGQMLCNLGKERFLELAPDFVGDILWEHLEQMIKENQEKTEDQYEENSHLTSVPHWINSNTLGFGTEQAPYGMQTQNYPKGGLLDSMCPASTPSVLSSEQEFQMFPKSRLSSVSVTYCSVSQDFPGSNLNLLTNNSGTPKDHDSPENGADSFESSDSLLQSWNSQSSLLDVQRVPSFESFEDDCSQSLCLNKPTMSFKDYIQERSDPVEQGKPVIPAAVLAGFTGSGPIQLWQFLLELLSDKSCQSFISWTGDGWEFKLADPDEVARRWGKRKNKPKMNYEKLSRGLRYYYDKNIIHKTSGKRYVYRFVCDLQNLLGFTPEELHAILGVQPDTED
Summed up: as §1

The target in a further assay is T7, SPDEF (Homo sapiens, UniProt O95238 1-335).
T7 sequence: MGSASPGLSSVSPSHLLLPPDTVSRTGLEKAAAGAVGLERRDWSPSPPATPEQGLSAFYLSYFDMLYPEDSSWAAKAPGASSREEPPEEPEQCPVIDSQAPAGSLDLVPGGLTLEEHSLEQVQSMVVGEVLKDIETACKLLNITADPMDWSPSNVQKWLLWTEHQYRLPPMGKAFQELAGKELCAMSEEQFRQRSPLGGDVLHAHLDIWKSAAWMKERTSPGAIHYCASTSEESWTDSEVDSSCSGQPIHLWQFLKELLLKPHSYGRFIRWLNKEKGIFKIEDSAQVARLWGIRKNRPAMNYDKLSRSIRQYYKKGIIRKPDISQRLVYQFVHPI
Summed up:
as §1

Another assay deals with ETV6 (Homo sapiens, UniProt P41212 1-452). The method in brief: as §1
The target of the next assay is T8, ELK1 (Homo sapiens, UniProt P19419 1-428).
T8 sequence: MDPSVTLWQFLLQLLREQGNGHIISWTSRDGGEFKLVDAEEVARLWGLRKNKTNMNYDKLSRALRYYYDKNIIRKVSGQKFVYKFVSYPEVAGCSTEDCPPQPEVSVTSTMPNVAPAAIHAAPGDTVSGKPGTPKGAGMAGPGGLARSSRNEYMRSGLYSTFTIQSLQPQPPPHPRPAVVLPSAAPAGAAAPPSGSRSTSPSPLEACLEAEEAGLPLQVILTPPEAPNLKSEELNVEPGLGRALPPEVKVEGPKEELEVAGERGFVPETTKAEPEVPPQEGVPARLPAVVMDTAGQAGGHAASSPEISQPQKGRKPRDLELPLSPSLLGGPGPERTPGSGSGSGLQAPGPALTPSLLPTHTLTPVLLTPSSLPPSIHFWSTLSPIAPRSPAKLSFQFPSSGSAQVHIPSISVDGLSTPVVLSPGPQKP
The method in brief:
as §1

For another assay, the target named is T9, GABPA (Homo sapiens, UniProt Q06546 1-454).
T9 sequence: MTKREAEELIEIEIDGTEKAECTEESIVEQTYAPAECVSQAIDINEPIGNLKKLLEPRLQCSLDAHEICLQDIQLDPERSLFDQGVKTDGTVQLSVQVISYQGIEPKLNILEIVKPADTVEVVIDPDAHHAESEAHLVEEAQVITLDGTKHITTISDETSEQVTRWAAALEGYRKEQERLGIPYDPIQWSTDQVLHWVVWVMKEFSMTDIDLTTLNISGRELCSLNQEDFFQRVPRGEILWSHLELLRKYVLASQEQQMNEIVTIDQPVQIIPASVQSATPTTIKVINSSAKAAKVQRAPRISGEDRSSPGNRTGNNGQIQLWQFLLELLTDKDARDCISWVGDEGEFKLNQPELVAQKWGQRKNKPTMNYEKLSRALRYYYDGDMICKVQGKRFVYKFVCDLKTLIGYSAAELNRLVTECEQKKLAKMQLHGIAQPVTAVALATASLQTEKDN
The method in brief: as §1

Another assay addresses SPI1 (Homo sapiens, UniProt P17947 1-270). Summed up:
as §1

The next assay has as its target SPIB (Homo sapiens, UniProt Q01892 1-262). The method in brief:
as §1

The next assay concerns the target ETV1 (Homo sapiens, UniProt P50549 1-477). Summed up: as §1
For the next assay, the target named is T10, ETV3 (Homo sapiens, UniProt P41162-2 1-143).
T10 sequence: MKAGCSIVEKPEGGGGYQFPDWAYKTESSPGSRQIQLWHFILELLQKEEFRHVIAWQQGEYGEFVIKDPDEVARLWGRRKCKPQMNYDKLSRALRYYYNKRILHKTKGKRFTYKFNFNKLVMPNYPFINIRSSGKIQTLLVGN
Summed up: as §1

Sequence of ELF1 (P32519 whole entry, the tested form may be a part): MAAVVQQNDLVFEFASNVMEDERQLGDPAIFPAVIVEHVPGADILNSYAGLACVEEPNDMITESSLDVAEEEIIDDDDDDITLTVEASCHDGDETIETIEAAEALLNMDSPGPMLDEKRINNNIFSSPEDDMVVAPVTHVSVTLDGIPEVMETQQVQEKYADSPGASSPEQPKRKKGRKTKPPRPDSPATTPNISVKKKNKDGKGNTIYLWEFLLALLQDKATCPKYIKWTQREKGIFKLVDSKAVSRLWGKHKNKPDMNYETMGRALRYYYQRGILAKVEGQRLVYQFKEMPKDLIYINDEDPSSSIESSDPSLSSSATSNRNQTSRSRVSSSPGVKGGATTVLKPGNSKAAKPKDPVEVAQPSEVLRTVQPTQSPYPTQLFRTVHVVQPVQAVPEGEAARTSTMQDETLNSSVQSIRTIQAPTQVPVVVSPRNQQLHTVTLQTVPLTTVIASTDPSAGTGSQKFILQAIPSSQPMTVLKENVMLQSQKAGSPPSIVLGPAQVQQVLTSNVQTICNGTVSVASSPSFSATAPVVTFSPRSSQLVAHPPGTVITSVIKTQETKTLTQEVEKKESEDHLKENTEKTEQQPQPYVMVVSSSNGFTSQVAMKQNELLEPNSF
Sequence of ETV6 (P41212 whole entry): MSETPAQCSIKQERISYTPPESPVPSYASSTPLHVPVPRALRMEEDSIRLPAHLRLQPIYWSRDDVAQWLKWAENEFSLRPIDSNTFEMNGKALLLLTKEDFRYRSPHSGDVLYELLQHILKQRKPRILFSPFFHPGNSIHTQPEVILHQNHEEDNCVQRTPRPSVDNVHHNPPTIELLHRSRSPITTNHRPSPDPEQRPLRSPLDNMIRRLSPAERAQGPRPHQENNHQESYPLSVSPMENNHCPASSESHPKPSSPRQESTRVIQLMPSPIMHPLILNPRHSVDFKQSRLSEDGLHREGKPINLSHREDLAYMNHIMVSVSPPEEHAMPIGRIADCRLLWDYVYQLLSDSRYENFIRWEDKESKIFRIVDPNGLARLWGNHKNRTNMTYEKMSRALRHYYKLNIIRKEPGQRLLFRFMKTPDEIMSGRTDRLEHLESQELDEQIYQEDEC
Sequence of ETV1 (P50549 whole entry): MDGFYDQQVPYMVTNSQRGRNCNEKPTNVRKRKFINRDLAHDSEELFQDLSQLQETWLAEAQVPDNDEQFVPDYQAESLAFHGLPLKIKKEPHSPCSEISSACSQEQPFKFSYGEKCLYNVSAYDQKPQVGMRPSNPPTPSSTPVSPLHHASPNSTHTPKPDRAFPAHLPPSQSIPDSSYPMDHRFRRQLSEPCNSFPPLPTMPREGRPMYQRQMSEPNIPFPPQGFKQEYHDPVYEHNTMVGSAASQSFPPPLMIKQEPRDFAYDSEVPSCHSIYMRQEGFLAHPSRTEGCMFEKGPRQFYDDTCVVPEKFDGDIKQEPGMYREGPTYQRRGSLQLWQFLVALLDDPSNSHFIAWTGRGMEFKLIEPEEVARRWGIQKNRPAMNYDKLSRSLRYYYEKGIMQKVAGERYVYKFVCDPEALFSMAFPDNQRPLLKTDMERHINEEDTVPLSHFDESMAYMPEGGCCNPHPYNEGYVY
Sequence of ELF4 (Q99607 whole entry): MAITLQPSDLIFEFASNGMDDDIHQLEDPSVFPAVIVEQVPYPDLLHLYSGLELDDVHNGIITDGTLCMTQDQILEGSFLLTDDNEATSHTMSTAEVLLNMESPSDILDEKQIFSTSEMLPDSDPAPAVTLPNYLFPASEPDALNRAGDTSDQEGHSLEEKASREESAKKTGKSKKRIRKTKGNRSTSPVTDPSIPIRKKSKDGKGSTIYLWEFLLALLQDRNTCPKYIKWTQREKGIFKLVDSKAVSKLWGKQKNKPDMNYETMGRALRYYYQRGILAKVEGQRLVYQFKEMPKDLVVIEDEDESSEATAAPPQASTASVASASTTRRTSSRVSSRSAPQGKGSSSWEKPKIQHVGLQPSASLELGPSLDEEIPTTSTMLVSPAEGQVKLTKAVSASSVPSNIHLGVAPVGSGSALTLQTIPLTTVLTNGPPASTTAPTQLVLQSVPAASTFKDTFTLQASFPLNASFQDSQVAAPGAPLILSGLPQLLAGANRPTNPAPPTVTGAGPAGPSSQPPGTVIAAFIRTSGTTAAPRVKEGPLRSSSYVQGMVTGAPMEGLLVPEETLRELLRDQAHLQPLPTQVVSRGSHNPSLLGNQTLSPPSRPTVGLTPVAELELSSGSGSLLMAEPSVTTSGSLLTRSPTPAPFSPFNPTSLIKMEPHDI
Sequence of SPIB (Q01892 whole entry): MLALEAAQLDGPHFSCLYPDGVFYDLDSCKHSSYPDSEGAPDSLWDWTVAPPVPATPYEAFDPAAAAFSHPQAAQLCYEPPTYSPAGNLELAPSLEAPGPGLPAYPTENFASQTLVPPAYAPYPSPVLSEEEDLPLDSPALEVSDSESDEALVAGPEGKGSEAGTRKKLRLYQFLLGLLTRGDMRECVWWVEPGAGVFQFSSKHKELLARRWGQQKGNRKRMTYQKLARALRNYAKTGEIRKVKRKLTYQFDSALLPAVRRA

For GATTTA, the binding signal with ELF1 was 1 fold enrichment (6-mer frequency, TF over GST control); with EHF, 1.11 fold enrichment (6-mer frequency, TF over GST control); in the assay with SPIC it was 1.02 fold enrichment (6-mer frequency, TF over GST control); with ELF4, 1.05 fold enrichment (6-mer frequency, TF over GST control); with ELK4, 1.02 fold enrichment (6-mer frequency, TF over GST control); with ELF3, 1.02 fold enrichment (6-mer frequency, TF over GST control). Moreover, the binding signal is 1.02 fold enrichment (6-mer frequency, TF over GST control) with ERF; 1 fold enrichment (6-mer frequency, TF over GST control) with ETS2; 1.08 fold enrichment (6-mer frequency, TF over GST control) with SPDEF; 1.05 fold enrichment (6-mer frequency, TF over GST control) in the assay with ETV6.

In the case of TGAATC, the binding signal with ELK1 is 1.01 fold enrichment (6-mer frequency, TF over GST control); with GABPA, 1.05 fold enrichment (6-mer frequency, TF over GST control); with ELF1 it was 1 fold enrichment (6-mer frequency, TF over GST control); with EHF, 1.04 fold enrichment (6-mer frequency, TF over GST control); in the assay with SPI1, 1.11 fold enrichment (6-mer frequency, TF over GST control); with SPIB, 1.04 fold enrichment (6-mer frequency, TF over GST control). For the same sequence, the binding signal is 1.01 fold enrichment (6-mer frequency, TF over GST control) with SPIC; 1.03 fold enrichment (6-mer frequency, TF over GST control) with ELK4; 1.01 fold enrichment (6-mer frequency, TF over GST control) with ETV1; 1.11 fold enrichment (6-mer frequency, TF over GST control) with SPDEF; 1.01 fold enrichment (6-mer frequency, TF over GST control) with ETV3; 1.01 fold enrichment (6-mer frequency, TF over GST control) with ETV6.
